Source: PubChem (several laboratories)
A selection: hits, their analogues and other compounds. The true share with any hit is near 2.8%.
GAA850 FXN act: increases GAA850 frataxin promoter reporter activity. HEK293 lucGAA850 FXN promoter luciferase reporter, 24 h; percent of 10 µM SAHA response. activation, % at 6 µM. 360,000 tested, 0.56% active;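 active = activation above the average of all compounds screened plus 3 SD, cutoff fixed separately per campaign, cut at about 7.5% in these data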
Wnt bcat act: activators of Wnt/beta-catenin signaling. 300,000 tested, 1.2% active. activation, % at 9.35 µM. Wnt/beta-catenin reporter cell assay, activator, plate reader; in the data active = activation above about 30%, passing the limit was not always enough; inconclusive = no clear call, values can overlap the other calls
MITF TRPM1 HTS: increases MITF-driven TRPM1 promoter luciferase signal. SK-MEL-5 TRPM1-promoter luciferase, 24 h; % of positive control, neutral wells = 0. activation, % at 12.5 µM. 300,000 tested, 0.75% active. AID 588334;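 active = mean activation of at least 80% with every replicate also reaching 80%; inconclusive = mean reaches 80% but some replicate falls short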
esBAF inh: blocks esBAF chromatin remodeling in mouse ES cells; Bmi1-luciferase knock-in reporter, 24 h; 100% = twice the neutral-well signal; reporter increase, % at 12.5 µM; 350,000 tested, 2% active; AID 602393; in the data active = activation above about 40%; inconclusive = no clear call, values can overlap the other calls;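 note: a rise in the Bmi1 reporter signal indicates esBAF inhibition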
Numbers stand for hits; . = inactive; ? = inconclusive; / = not tested or not shown.

SMILES	GAA850 FXN act	Wnt bcat act	MITF TRPM1 HTS	esBAF inh
Nc1cccc(-c2nc3ccccc3[nH]2)c1	.	/	.	62
Cc1coc(C)c1C(=O)Nc1ccc2ccccc2c1	.	.	.	56.7
O=C(C[C@H]1CC[C@H](NC(=O)Nc2ccccc2F)[C@H](CO)O1)NCc1ccc(Cl)cc1	/	/	/	.
COC(=O)C1CCCCN1C(=O)c1ccc2oc(Cc3ccccc3)nc2c1 (stereo unspecified)	.	.	108	?
Cc1c(Cl)cccc1NC(=O)c1cccc(OC(F)F)c1	.	.	.	50.2
COc1ccc2nc3sc(C(=O)NCCN4CCc5ccccc5C4)cc3cc2c1	.	.	.	89
CCN(CC)S(=O)(=O)c1ccc(NC(=O)c2ccccn2)cc1	.	.	.	48
CC(=O)N(C)C[C@H]1Oc2cc(-c3ccc(C#N)cc3)ccc2S(=O)(=O)N([C@H](C)CO)C[C@@H]1C	/	/	/	.
COc1ccc(NC(=O)Nc2ccc3c(c2)C(=O)N([C@@H](C)CO)C[C@H](C)[C@@H](CN(C)S(=O)(=O)c2ccc(F)cc2)OCCCC[C@H](C)O3)cc1	/	/	/	.
N#Cc1nc(-c2ccccc2)oc1NCc1ccco1	.	.	.	.
CCOC(=O)C1CCN(C(=O)CN2C(=O)NC3(CCCCC3)C2=O)CC1	.	43.3	.	.
Cc1ccc(Nc2nc(CSc3nnc(-c4ccccc4C)n3C)cs2)cc1	.	.	.	/
CC(=O)Nc1sc(N/N=C\c2ccccc2F)nc1-c1cccs1	.	.	.	/
COc1ccc(CCNc2oc(-c3ccc(C)cc3)nc2C#N)cc1OC	.	.	.	.
C[C@@H]1CN([C@@H](C)CO)C(=O)c2cc(-c3cccnc3)cnc2O[C@@H]1CN(C)C(=O)C1CCCCC1	/	/	/	.
Fc1ccc(-c2nc3ccccc3[nH]2)cc1	.	58	.	70
N#Cc1ccsc1NC(=O)CN1C(=O)NC2(CCCC2)C1=O	.	.	.	45.4
C[C@@H]1CN([C@H](C)CO)C(=O)c2cc(NC(=O)CCC(F)(F)F)ccc2O[C@@H](C)CCCCO[C@@H]1CN(C)S(=O)(=O)c1cccs1	/	/	/	.
CC(C)(C)C(=O)CSc1nnc(Nc2ccccc2)s1	.	.	.	74
C[C@@H]1CN([C@@H](C)CO)C(=O)c2c(c3ccccc3n2C)-c2ccccc2CO[C@@H]1CN(C)C(=O)[C@H]1CCCN1C	/	/	/	.
COc1cccc(Nc2nc3ccc(OC)cc3s2)c1	.	.	114.8	/
Cc1ccc(S(=O)(=O)N(C)C[C@H]2OCCCC[C@H](C)Oc3ccc(NC(=O)c4ccccc4)cc3C(=O)N([C@@H](C)CO)C[C@H]2C)cc1	/	/	/	.
CN(C)CC(=O)N1CC[C@@H]2[C@@H](CO)N(C)c3ccc(Br)cc3[C@@H]21	/	/	/	.
CC=Cc1ccc2n(c1=O)C[C@H]1[C@H](CO)[C@@H](C(=O)OC)N(CCc3ccccc3)[C@@H]21 (mixture of isomers)	/	/	/	.
CC(C)=CCC/C(C)=C/CNC(=O)C[C@H]1C[C@H](C(=O)N2CCCCC2)[C@@]2(CCc3ccccc3)c3[nH]c4cc(CCC(=O)N(C)C)ccc4c3CCN2C1=O	.	.	.	52
SMILES	GAA850 FXN act	Wnt bcat act	MITF TRPM1 HTS	esBAF inh
COCc1cc(C)nc(SCC(=O)Nc2ccc(C)c(C)c2)c1C#N	.	.	.	43.2
CCc1cccc(NC(=O)c2cnn(-c3ccccc3)c2C)c1	.	.	/	.
Cc1cc(C)cc(NC(=O)C2CCN(C(=O)[C@@H]3Cc4ccccc4CN3)CC2)c1	.	.	.	.
CC(C)NC(=O)N(C)C[C@@H]1Oc2cc(C#Cc3ccccn3)ccc2S(=O)(=O)N([C@H](C)CO)C[C@H]1C	/	/	/	.
COc1ccc(C(=O)N[C@H](C(=O)Nc2nc3c(s2)CCCC3)C(C)C)cc1	.	38	.	65
O=C(Nc1ccc2ncccc2c1)c1cccc(Br)c1	.	33	.	?
COc1ccc(C(CNC(=O)c2cccn2C)N2CCOCC2)cc1 (stereo unspecified)	.	.	.	57
COCn1c(-c2ccc(OC)c(OC)c2)nc2ccccc21	.	/	/	47.3
C[C@H](CO)N1C[C@H](C)[C@@H](CN(C)C(=O)Nc2ccc(F)cc2)OCCCC[C@H](C)Oc2ccc(NS(=O)(=O)c3cn(C)cn3)cc2C1=O	/	/	/	.
O=C/C(=C\Nc1ccccn1)c1nc2cc(Cl)ccc2o1	.	.	.	46.7
Cc1ccc(NC(=O)C2CCN(C(=O)[C@@H]3Cc4ccccc4CN3)CC2)cc1	.	.	.	54.4
N#C[C@@H]1[C@@H](c2ccc(C#Cc3ccccc3F)cc2)[C@@H](CO)N1C(=O)C1CCCCC1	/	/	/	50.9
Cc1ccc(CNC(=O)c2cc(-c3ccccc3)nn2Cc2cc(C)no2)cc1	.	.	125.3	?
Cc1cc(OCc2ccc(C(=O)n3cccn3)o2)ccc1Cl	.	46.8	.	/
CCOc1cccc(C2C(C(=O)c3ccco3)=C(O)C(=O)N2c2nnc(C)s2)c1 (stereo unspecified)	.	90.4	.	.
O=C(COC(=O)c1ccc(Cl)s1)c1cc2ccccc2o1	.	.	/	.
CN1[C@H](C(=O)NC2CCC2)[C@@H](CO)[C@@H]2Cn3c(ccc(-c4cccc(F)c4)c3=O)[C@@H]21	/	/	/	.
O=C(COC(=O)c1cc(=O)[nH]c2ccccc12)Nc1nc(-c2ccc(F)cc2)cs1	.	.	.	44
COc1cccc(NC(=S)N/N=C2\CC3CCC2(C)C3(C)C)c1 (stereo unspecified)	.	.	.	53.6
C[C@@H]1CN([C@@H](C)CO)C(=O)c2cc(NS(=O)(=O)c3ccc(F)cc3)ccc2O[C@H]1CN(C)Cc1ccncc1	/	/	/	.
Cc1cccc2sc(NC(=O)c3ccc(Cl)s3)nc12	.	.	.	?
COCC#Cc1ccc2c(c1)O[C@@H](CN(C)C(=O)CN(C)C)[C@H](C)CN([C@H](C)CO)S2(=O)=O	/	/	/	.
CC(=O)Oc1ccc(-c2cc3ccc(OC(C)=O)cc3oc2=O)cc1	.	51.1	/	/
Cc1ccc2cc3cc(C(=O)NCCCN4CC(C)CC(C)C4)oc3nc2c1 (stereo unspecified)	.	.	.	.
N#Cc1nc(/C=C/c2ccccc2)oc1NCCCN1CCOCC1	.	.	/	/
SMILES	GAA850 FXN act	Wnt bcat act	MITF TRPM1 HTS	esBAF inh
CCn1c(SC(C)C)nnc1-c1cc(-c2ccccc2)sc1N	.	.	/	68.1
Cc1ccc(S[C@@H](CCN2CC[C@H](C)CCC2=O)c2ccccc2)cc1	.	.	.	.
Cc1ccc2nc(-c3ccc(NC(=S)NCC(C)(C)CN(C)C)cc3)sc2c1	.	56	.	.
COc1ccc(-c2coc3cc(OC(C)=O)ccc3c2=S)cc1	.	.	87.2	66.2
CC(=O)Nc1cc2c(cc1Cl)-c1ccccc1C2O (stereo unspecified)	.	.	.	.
O=C(C[C@H]1CC[C@H]2[C@@H](COC[C@@H](O)CN2S(=O)(=O)c2cccc(F)c2)O1)NCc1ccc2c(c1)OCO2	/	/	/	.
c1ccc(-c2ccc(-c3ccccc3)[nH]2)cc1	.	.	.	71.6
COc1ccc(C(=O)COC(=O)c2ccco2)cc1	.	/	.	49
